Inconclusive results are not listed. The source made the active and inactive calls. Unless noted, the call rests on the fitted dose curve; in most records, active means well fitted curve in the direction sought with a large enough effect; inconclusive means small, poorly fitted or top-dose-only effect, or another doubt; inactive means no such curve, though single readings can be large; an effect the other way counts as inactive or inconclusive.
Key:
[1] = target: Guanine nucleotide-binding protein G(i) subunit alpha-1 (Homo sapiens) (UniProt P63096); assay: qHTS Assay for Inhibitors of RGS12 GoLoco Motif Activity (Green Fluorophore) (AID 879);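 further: negative values mean loss of peptide binding seen as reduced polarization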
Summary of the method: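 A drop in FITC polarization marked displacement of the FITC-tagged RGS12 GoLoco peptide (10 nM) from Gαi1 (50 nM). Compounds were incubated 10 min at room temperature in Tris pH 7.5 buffer containing 150 mM NaCl, 0.1 mM GDP and 0.05% NP40; unlabeled peptide titration served as control.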

[2] = qHTS Assay for Identification of Small Molecule Agonists for Thrombopoietin (TPO) Signaling Pathway (AID 917)
Summary of the method: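 First, Ba/F3 cells with human TPO receptor were held overnight without IL-3. Next, compounds and TPO (26 pM final) were added. After 24 hrs at 37 C, luciferase detection reagent was added and luminescence measured following 10 min at room temperature.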

[3] = target: Muscarinic acetylcholine receptor M1 (Rattus norvegicus) (UniProt P08482); assay: qHTS Assay for Antagonists of Acetylcholine Muscarinic M1 Receptor: Kinetic Measurement of Intracellular Calcium Response (AID 943);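 further: Fluo-4 calcium signal as peak divided by basal fluorescence over 4 min; series mostly up to about 35 µM; nearly all actives have a fitted effect of over 75% in size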
Summary of the method: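 Quantitative HTS in CHO-M1 (rat receptor) cells: 10 min compound exposure ahead of 100 nM carbachol, Fluo-4 fluorescence followed 4 min, value expressed as peak-to-basal ratio.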

[4] = target: Muscarinic acetylcholine receptor M1 (Rattus norvegicus) (UniProt P08482); assay: qHTS Assay for Antagonists of Acetylcholine Muscarinic M1 Receptor: Measurement of IP-One Response (AID 944); further: nearly all actives have a fitted effect of over 75% in size
Summary of the method: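 Antagonism was measured as loss of carbachol-driven (EC80) IP1 accumulation in CHO cells carrying rat M1, using a homogeneous IP-One TR-FRET kit read at 620 and 665 nm.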

[5] = qHTS Assay for Identification of Small Molecule Antagonists for NFkB Signaling Pathway (AID 895; active means well fitted inhibition curve with a large enough effect in the signal ratio, with a control signal flat, not every such curve was filed as active; the % refers to the signal ratio)
Summary of the method: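 Beta-lactamase reporter read-out (460 and 530 nm emission ratio, 405 nm excitation, 2 hrs substrate loading RT) after 5 hr stimulation with 10 pM TNF alpha in compound-treated NFkB-bla ME-180 cells in low-serum medium.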

Measured: outcome

Sequence of Muscarinic acetylcholine receptor M1 (Rattus norvegicus) (P08482 whole entry, looked up): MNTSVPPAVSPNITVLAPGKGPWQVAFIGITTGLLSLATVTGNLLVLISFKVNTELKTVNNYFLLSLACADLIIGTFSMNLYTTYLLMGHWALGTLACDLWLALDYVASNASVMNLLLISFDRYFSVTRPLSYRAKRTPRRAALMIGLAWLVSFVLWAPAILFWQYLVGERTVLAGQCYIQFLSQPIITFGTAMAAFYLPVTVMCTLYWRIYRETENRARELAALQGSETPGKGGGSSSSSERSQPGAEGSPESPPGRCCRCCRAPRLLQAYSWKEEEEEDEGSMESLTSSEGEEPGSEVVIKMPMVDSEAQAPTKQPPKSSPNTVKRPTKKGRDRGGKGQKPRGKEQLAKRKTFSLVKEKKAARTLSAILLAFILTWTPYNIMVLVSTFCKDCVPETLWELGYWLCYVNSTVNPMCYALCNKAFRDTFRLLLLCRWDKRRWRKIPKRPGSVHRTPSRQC
Sequence of Guanine nucleotide-binding protein G(i) subunit alpha-1 (Homo sapiens) (P63096 whole entry, looked up): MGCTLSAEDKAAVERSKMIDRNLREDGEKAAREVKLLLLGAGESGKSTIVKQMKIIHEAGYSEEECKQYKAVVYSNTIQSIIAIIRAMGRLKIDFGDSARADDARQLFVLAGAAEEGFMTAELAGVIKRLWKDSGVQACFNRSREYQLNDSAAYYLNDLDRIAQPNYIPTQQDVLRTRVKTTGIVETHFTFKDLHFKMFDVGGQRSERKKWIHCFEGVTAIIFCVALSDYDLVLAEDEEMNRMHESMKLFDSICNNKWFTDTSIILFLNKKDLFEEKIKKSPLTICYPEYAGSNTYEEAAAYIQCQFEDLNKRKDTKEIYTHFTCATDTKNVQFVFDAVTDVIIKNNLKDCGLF

Cc1ccc(OC[C@H](O)[C@H](C)NC(C)C)c2c1CCC2
inactive: [1] | [2] | [3] | [4]

NCCCC(=O)O
inactive: [1] | [5] | [2] | [3] | [4]

— PubChem BioAssay (NCATS)
